HTT prom inh – inhibitors of huntingtin promoter activity; HEK293 HTT promoter firefly luciferase reporter, 24 h; Potency, µM (titrated, usually from 57.5 µM), for inactives: at the highest dose activity change, negative = inhibition, most hits filed as inhibitors; actives 0.93% (n = 48,000); AID 1508623; note: potency is the fitted concentration of half-maximal effect; nearly all actives have a fitted effect of over 50% in size
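Firefly luciferase readout (Dual-Glo, 10 min RT) after 24 h, 37 °C compound exposure (final up to 57.5 uM) of HEK293 reporter cells cultured 24 h beforehand; PTC124 at 50 uM final as control inhibitor; activity scaled vehicle 0%, zero RLU -100%.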
HTT-AS promoter – activates huntingtin-antisense promoter activity; HEK293 HTT-AS promoter firefly luciferase reporter, 24 h; response scale: percent change from vehicle, -100% = no light; Potency, µM (titrated, usually from 57.5 µM), without a hit: at the top dose activity change, positive = activation, usual class: activators; actives 0.24% (n = 48,000); AID 1508624; note: potency is the fitted concentration of half-maximal effect; nearly all actives have a fitted effect of over 55% in size
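Quantitative HTS used concentration series of up to 57.5 uM final on HEK293 luciferase reporter cells, 24 h at 37 degrees C. Readout was Dual-Glo firefly luminescence.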
NTMT1 inh – NTMT1 methyltransferase inhibition. Q9BV86. NTMT1 MTase-Glo SAH luminescence, purified enzyme. Potency, µM (top dose mostly 114 µM), for the others: top-dose activity change, negative = inhibition, usual class: inhibitors. actives 2.5% (n = 59,000);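 note: potency is the fitted concentration of half-maximal effect; plate controls were DMSO vehicle for no effect and no enzyme for full effect; nearly all actives have a fitted effect of over 65% in size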
Target sequence (Q9BV86 whole entry, looked up): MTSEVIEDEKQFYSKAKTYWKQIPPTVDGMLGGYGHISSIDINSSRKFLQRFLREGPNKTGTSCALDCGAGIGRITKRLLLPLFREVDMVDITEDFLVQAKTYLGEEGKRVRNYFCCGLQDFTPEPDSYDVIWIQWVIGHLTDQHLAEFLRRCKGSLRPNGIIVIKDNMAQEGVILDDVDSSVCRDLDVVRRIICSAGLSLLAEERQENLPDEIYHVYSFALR
FH mod – Identification of activators of human fumarate hydratase by quantitative high-throughput screening; Fumarate hydratase, mitochondrial (Homo sapiens), P07954; FH coupled MDH/diaphorase resazurin fluorescence, 15 min; Potency, µM (doses to about 79.9 µM), for the others: top-dose activity change, negative = inhibition, usual class: inhibitors; actives 0.22% (n = 54,000); note: potency is the fitted concentration of half-maximal effect; % is set by controls: 0 for no effect and ±100 for the full control effect; the screen sought activators but most active calls are inhibition curves; nearly all actives have a fitted effect of over 45% in size
GPR32 ag – activates human resolvin D1 receptor GPR32; CHO-K1 GPR32 beta-arrestin PathHunter luminescence, 90 min; zero percent set by DMSO-only wells; activation, % at 76.9 µM; actives 2.5% (n = 48,000);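 active = activation of at least 60% and not above a set upper limit, about 1 call in 100 departs from these limits; inconclusive = activation of 40% to 60%, or above that upper limit; inactive = activation under 40%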; note: 0% is about no effect
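CHO-K1 cells stably expressing ProLink-tagged GPR32 and Enzyme Activator-tagged beta-arrestin were seeded at 2,500 cells/well overnight, exposed to compounds for 90 min at 37 °C, then read by beta-Gal complementation chemiluminescence after 1 h detection reagent.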
* marks the source's active call; other numbers are inactive results; ? = inconclusive; / = not tested or not shown; ! = not active in a repeat; [ ] = dose if it differs, or a comment. Most compounds without a hit are left out; they make up all but 4.7% or so of the library. Unless noted, calls come from the whole dose curve; as a rule, active = well fitted curve in the direction sought with a large enough effect; inconclusive = small, poorly fitted or top-dose-only effect, or another doubt; inactive = no such curve, though single readings can be large; an effect the other way counts as inactive or inconclusive.

SMILES | HTT prom inh | HTT-AS promoter | NTMT1 inh | FH mod | GPR32 ag
O=C(N/N=C/c1ccccc1O)c1ccncc1 | -24.5% | -16.0% | 24.9%[57.5 µM] | 14.5%[53.3 µM] | 95.9*
CCN(c1cc(C#CCN2CCOCC2)cc(C(=O)NCc2c(C)cc(C)[nH]c2=O)c1C)C1CCC(N(C)CCOC)CC1 (centres undefined) | / | / | -4.2% | -0.6%[53.3 µM] | /
COc1ccc(-c2noc(N3CCC(C(=O)Nc4cccc(C)c4C)CC3)n2)cc1 | 2.82µM* | -59.0% | 0.5% | -2.1% | -13.8
COc1ccc(-c2noc(COc3ccc(C)cc3C)n2)cc1OC | -24.0% | 0.0% | 8.8% | -11.9% | -22.9
OCC(CO)(CO)NCC(O)Cn1c2ccc(Cl)cc2c2cc(Cl)ccc21 (centres undefined) | / | / | 22.4µM* | -13.8% | /
COc1ccc(N2CCN(c3ccc(-c4nc(-c5cccc(C)c5)no4)cc3[N+](=O)[O-])CC2)cc1 | 25.1% | 21.1% | 33.7% | -4.7% | 10.1
CCN1CCOC(=O)C1CC(=O)Nc1cc(C)ccc1OC (centres undefined) | 9.8% | -14.1% | 1.2% | -4.4% | -52.5
COc1ccc(CCCc2nnc(SCC(=O)Nc3cccc(F)c3C)o2)cc1 | -15.9% | -19.8% | ? | -5.3% | 65.7*
O=C(COc1ccc(Br)cc1Cl)Nc1ncn[nH]1 | 72.0% | 8.91µM* | -5.6% | 4.8% | 11.6
CCN(c1ccc(C)cc1C)S(=O)(=O)c1nnc(NC(=O)CC(C)C)s1 | 6.1% | -8.6% | 17.2% | -17.2% | 37.5
Cc1cc(N)c2cc(NC(=O)Nc3ccc4nc(C)cc(N)c4c3)ccc2n1 | -6.1% | -11.0% | 20µM* | 22.7%[53.3 µM] | ?
COc1ccccc1N1CCN(c2ccc(=O)n(CC(=O)NCc3ccc(F)cc3)n2)CC1 | -1.3% | -13.5% | -21.6% | -10.7% | 20.9
OCCN(CCO)c1nc(N2CCCCC2)c2nc(N(CCO)CCO)nc(N3CCCCC3)c2n1 | -44.6% | -86.3% | ? | -16.3%[53.3 µM] | 108.1*!
CCc1ccc(Nc2nc(N)nc(CSc3nc4ccccc4s3)n2)cc1 | -28.1% | -14.7% | 89.1µM* | ? | 34.8
Cc1cc(Cl)ccc1NC(=O)CCCn1nc(C)c2c(C)n(-c3ccccc3)nc2c1=O | -23.9% | -20.0% | -27.4% | 2.3% | 3.5
Cc1ccccc1NC(=O)Nc1ccc2nc(N3CCN(C)CC3)cc(C)c2c1 | 8.5% | -11.6% | -3.4% | 3.2% | 30.7
NS(=O)(=O)OC[C@@H]1C[C@@H](n2ccc3c(N[C@H]4CCc5ccccc54)ncnc32)C[C@@H]1O | / | / | 39.8µM*! | 0.7% | /
CC(Oc1ccc(Br)cc1)C(=O)Nc1ncn[nH]1 (centres undefined) | -6.5% | -6.8% | 8.2% | 14.7% | -7.1
Cc1cccc(N2CCN(C(=O)CCCCn3c(=O)[nH]c4ccsc4c3=O)CC2)c1C | ? | -39.5% | -0.5% | -14.0% | 61.7*
CS(=O)(=O)N1CCC(N2CCN(Cc3ccccc3)C(=O)C2=O)CC1 | / | / | / | / | -5.0
Cn1cc(-c2cc3n(n2)CCC(=O)N3CCCC(=O)Nc2ccccc2Cl)c2ccccc21 | -0.1% | -10.4% | 1.0% | 2.0% | 60.3*
COc1cccc(CCNc2ncnc3c2nnn3C)c1 | ? | -8.0% | -3.1% | 12.3% | 10.3
Cc1cc(C)c(S(=O)(=O)NCC(c2ccco2)N2CCN(c3ccccc3)CC2)c(C)c1 (centres undefined) | -26.5% | -27.4% | 11.1% | -27.9% | -41.3
COc1cc(Nc2nc3ccccc3nc2NS(=O)(=O)c2ccc(NC(=O)c3ccc(OC)c(C)c3)cc2)cc(OC)c1 | / | / | 0.5%[57.5 µM] | -14.1% | /
COc1ccc(-c2nc3ccc(NS(=O)(=O)c4ccc(Cl)cc4)cc3o2)cc1 | -20.4% | -13.0% | ? | ? | 79.5*
COc1ccccc1C(=O)N(Cc1nc(-c2cccc(C)c2)no1)C(C)C | -27.2% | -22.6% | -25.7% | -4.8% | 86.6*
NS(=O)(=O)NCCNc1nonc1C(=Nc1ccc(F)c(Br)c1)NO | / | / | 2.4% | 5.6% | /
